Records with an inconclusive call do not appear. The source made the active and inactive calls. How the source made its calls: active means hit-call score of the fitted dose curve at least 0.9, where 1 is the maximum; inconclusive means response in the unintended direction; inactive means score below 0.9.

Chain of Androgen receptor (Homo sapiens) (P10275 whole entry, looked up): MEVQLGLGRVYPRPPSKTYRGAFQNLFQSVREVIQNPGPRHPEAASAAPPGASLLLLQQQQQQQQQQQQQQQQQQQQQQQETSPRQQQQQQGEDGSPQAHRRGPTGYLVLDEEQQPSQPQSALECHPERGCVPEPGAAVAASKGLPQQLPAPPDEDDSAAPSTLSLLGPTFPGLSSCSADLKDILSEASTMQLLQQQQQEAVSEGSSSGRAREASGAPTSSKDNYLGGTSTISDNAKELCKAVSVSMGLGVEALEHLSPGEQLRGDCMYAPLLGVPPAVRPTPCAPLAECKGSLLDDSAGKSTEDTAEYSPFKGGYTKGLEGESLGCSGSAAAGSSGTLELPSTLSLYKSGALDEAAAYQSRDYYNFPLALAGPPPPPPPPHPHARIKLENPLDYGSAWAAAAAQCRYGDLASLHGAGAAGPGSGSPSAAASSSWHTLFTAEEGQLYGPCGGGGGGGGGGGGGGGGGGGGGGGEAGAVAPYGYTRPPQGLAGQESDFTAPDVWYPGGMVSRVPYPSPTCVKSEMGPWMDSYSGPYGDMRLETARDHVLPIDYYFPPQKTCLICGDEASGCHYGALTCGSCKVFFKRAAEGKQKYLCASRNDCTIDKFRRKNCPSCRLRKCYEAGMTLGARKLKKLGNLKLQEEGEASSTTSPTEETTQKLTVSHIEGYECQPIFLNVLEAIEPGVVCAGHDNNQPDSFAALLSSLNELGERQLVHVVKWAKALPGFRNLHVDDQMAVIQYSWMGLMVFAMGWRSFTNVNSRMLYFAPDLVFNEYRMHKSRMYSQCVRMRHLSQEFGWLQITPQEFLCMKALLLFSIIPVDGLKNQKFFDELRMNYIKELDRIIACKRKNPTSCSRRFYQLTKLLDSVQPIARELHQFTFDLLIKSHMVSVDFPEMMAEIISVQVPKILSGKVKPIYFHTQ

The assay has as its target Androgen receptor (Homo sapiens) (UniProt P10275). The assay can be described thus: ATG_AR_TRANS: Attagene TRANS-FACTORIAL HepG2 Assay for human Androgen Receptor (AR) (AID 2282973). Conditions: HepG2 Attagene TRANS-FACTORIAL AR reporter transcription. The method, then:
ATG_TRANS is a cell-based, multiplexed-readout assay that uses HepG2, a human liver cell line, with measurements taken at 24 hours after chemical dosing in a 24-well plate.ATG_AR_TRANS is one of 30 assay component(s) measured or calculated from the ATG_TRANS assay. It is designed to make measurements of mRNA induction, a form of inducible reporter, as detected with fluorescence intensity signals by Reverse transcription polymerase chain reaction (RT-PCR) and Capillary electrophoresis technology.Data from the assay component ATG_AR_TRANS was analyzed into 1 assay endpoint. This assay endpoint, ATG_AR_TRANS, was analyzed in the positive analysis fitting direction relative to DMSO as the negative control and baseline of activity. Using a type of inducible reporter, measures of mRNA for gain-of-signal activity can be used to understand the reporter gene at the transcription factor-level as they relate to the gene AR. Furthermore, this assay endpoint can be referred to as a primary readout, because this assay has produced multiple assay endpoints where this one serves a reporter gene function. To generalize the intended target to other relatable targets, this assay endpoint is annotated to the nuclear receptor intended target family, where the subfamily is steroidal.
Human liver HepG2 cells are transiently transfected with multiple reporter transcription units (MRTUs) in 6-well plates using FuGene 6 reagent (Roche; 3 ml FuGene/1 mg DNA). The MRTU constructs are regulated by a cis-regulating element (promoter). […] A major difference between the CIS and TRANS system is that in CIS activities of endogenous TFs are measured, whereas the TRANS assay evaluates changes in activities of exogenous, chimeric NR-Gal4 proteins. […] At the end of 24 hour incubation, total RNA was isolated using TriZol reagent (Invitrogen). The isolated RNA is then reverse-transcribed using oligo(dT) primer and Mo-MLV reverse transcriptase (Invitrogen) with DNAse I (Ambion) treatment for 30 min. The one-tenth of the produced cDNA was amplified by PCR using Taq DNA polymerase (Invitrogen) and two reporter sequence-specific primers. The PCR products were fluorescently labeled by primer extension with 6-arboxyfluorescein (6-FAM) 5'-labeled reporter sequence-specific primer (2 min at 95 C, 20 s at 68 C and 10 min at 72 C) and these products were digested with 5U of HpaI (New England Biolabs) for 2h at 37 C. The fragments were purified using Qiaquick PCR columns (Qiagen), analyzed on an ABI 3130xL genetic analyzer (Applied Biosystems) with peak positions identified by using a set of X-rhodamine (ROX)-labeled MapMarker1000 molecular weight standards (BioVentures). The raw capillary electrophoresis data was processed using Attagraph software (Attagene).
With `O=c1[nH]c(=O)[nH]c(=O)[nH]1`, the molecule was classed as inactive.

With `Cc1cc(=O)[nH]o1`, the result was inactive.

Consider `CCC1(c2ccc(N)cc2)CCC(=O)NC1=O` (centres undefined), for which the result was inactive.

For `Cc1ccc2ccccc2c1C`, the molecule was classed as inactive.

With `Cl/C=C\C[N+]12CN3CN(CN(C3)C1)C2`, the molecule was called inactive.

In the case of `C=CC(=O)OCCCCCC(C)C`, the molecule was classed as inactive.

Regarding `c1cc[c]([Hg][c]2ccccc2)cc1`, the molecule was classed as inactive.

For the molecule `O=C(c1ccccc1)C(Cl)Cl`, the molecule was called inactive.

In the case of `Cc1ccccc1C(=O)Nc1cccc(OC(C)C)c1`, the molecule was classed as inactive.

With `CC(C)CCCCCCOC(=O)c1ccccc1C(=O)OCCCCCCC(C)C`, the molecule was classed as inactive.

Turning to `CCC(=O)C(CC(C)N(C)C)(c1ccccc1)c1ccccc1` (centres undefined), the molecule was classed as inactive.

Regarding `CC(C)(C)CC(C)(C)c1ccc(O)cc1`, the result was inactive.

With `COP(=O)(OC)O/C(=C\Cl)c1cc(Cl)c(Cl)cc1Cl`, the result was inactive.

With `CCSC(C)CC1CC(=O)C(C(CC)=NOC/C=C/Cl)=C(O)C1` (centres undefined), the result was inactive.

On to `CC12CC1(C)C(=O)N(c1cc(Cl)cc(Cl)c1)C2=O` (centres undefined), for which the result was inactive.

For `COP(=S)(OC)Oc1cc(Cl)c(Cl)cc1Cl`, the molecule was called inactive.

`CCOP(=S)(OCC)Oc1nc(Cl)c(Cl)cc1Cl`: the molecule was called inactive.

With `CN(CCCC(=O)c1cccnc1)N=O`, the molecule was called inactive.

With `Oc1c(I)cc(I)cc1I`, the result was inactive.

Consider `CCc1ccccc1C`, for which the outcome was inactive.

Turning to `COS(=O)(=O)c1ccc(C)cc1`, the call was inactive.

For `COP(=S)(OC)Oc1ccc(Sc2ccc(OP(=S)(OC)OC)cc2)cc1`, the result was inactive.

With `O=C1C2(Cl)C3(Cl)C4(Cl)C(Cl)(Cl)C5(Cl)C3(Cl)C1(Cl)C5(Cl)C24Cl` (centres undefined), the molecule was classed as inactive.

With `O=CC=O`, the result was inactive.

Take `Clc1ccc(COC(Cn2ccnc2)c2ccc(Cl)cc2Cl)cc1` (centres undefined): the result was inactive.

With `COP(=O)(OC)OC`, the outcome was inactive.

For the molecule `COP(=S)(OC)Oc1ccc(S(=O)(=O)N(C)C)cc1`, the call was inactive.

`CCCCCCCCc1ccc(O)cc1`: the result was inactive.

Consider `C[C@H]1CCCC(=O)CCC/C=C/c2cc(O)cc(O)c2C(=O)O1`, for which the outcome was inactive.

The values are drawn from PubChem BioAssay (EPA / NIEHS).
